Here are results for 40 molecules from PubChem BioAssay (NCATS).

Records with an inconclusive call do not appear. A call without a number means that no potency is given here. Activity calls are given as the source filed them. Calls come from the whole dose curve; as a rule, active = well fitted inhibition curve with a large enough effect; inconclusive = small, poorly fitted or top-dose-only effect; inactive = flat fitted curve, though single readings scatter.

Calcium and integrin-binding protein 1 (Homo sapiens), sequence (Q99828 whole entry, looked up): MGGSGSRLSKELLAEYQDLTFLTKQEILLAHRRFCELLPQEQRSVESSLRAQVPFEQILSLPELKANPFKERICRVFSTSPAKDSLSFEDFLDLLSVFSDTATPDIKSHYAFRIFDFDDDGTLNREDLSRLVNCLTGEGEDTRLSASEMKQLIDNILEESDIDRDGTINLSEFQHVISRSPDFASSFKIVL

The test has as its target Calcium and integrin-binding protein 1 (Homo sapiens) (UniProt Q99828). Put plainly: Primary qHTS for Identification of Calcium Integrin Binding Protein 1 (CIB1) Competitor (AID 1508620).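 Note: GST tagged CIB1 binding a fluorescein labelled alphaIIb integrin peptide tracer; top concentration of the series differs between compounds.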 The settings on record: CIB1-GST / FITC-alphaIIb peptide fluorescence polarization; series mostly up to 114 µM. The method, boiled down: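 Fluorescence polarization competition: CIB1-GST (1 uM final) preincubated with compound 15 min at room temperature, then FITC-labeled alphaIIb peptide (100 nM final) added for another 15 min. Polarization read at Ex 480/Em 540.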
In general terms: qHTS replaces the single test concentration by a dilution series.
With `N#Cc1nc(Nc2cc(Cl)cc(Cl)c2)nc(NC2CCCC2)n1`, the Potency result was “inactive”.
Turning to `O=c1c2ccccc2nc2sc(Nc3ccc(Sc4ccccc4)cc3)nn12`, the Potency result was “inactive”.
In the case of `CCOc1ccc(CCNC(=O)C2CCCCC2)cc1OCC` it was “inactive”; in that of `CSc1ccc(-c2cncc(NC(=O)c3cccs3)c2)cc1`, “inactive”; in that of `Cc1cnc(-c2ccccc2CO)nc1NCC1CCN(c2cccnc2)CC1`, “inactive”.
Regarding `O=C1CCc2cc(S(=O)(=O)Nc3ccccc3Cl)ccc2N1`, the Potency entry is “inactive”.
Turning to `FC(F)(F)c1cccc(-c2nc(NCc3ccc(-c4ccnc(C(F)(F)F)c4)cc3)c3ccccc3n2)c1`, the Potency result is “inactive”.
As to `Cc1cc(C)nc(NC(=S)N2CCN(c3ccccc3C#N)CC2)c1`, the Potency entry is “inactive”.
To `O=C(CNC(=O)c1ccc2cc[nH]c2c1)OC(C(=O)Nc1cc(C(F)(F)F)ccc1Cl)c1ccccc1` (stereo not given) belongs “inactive”; to `Cc1cc2c(s1)c1cnn(Cc3cccc(Cl)c3F)c(=O)c1n2C`, “inactive”.
To `COc1ccc(OC)c(-c2nnc3n2N=C(c2ccc(OC)c(OC)c2)CS3)c1` belongs “inactive”; to `CC(=O)NC1CCN(c2nc(-c3ccc(Br)cc3)cs2)CC1`, “inactive”; to `CN(C)CCCNC(=O)c1ccc(-c2cnc3c(O)ccc(C(=O)O)c3c2)cc1`, “inactive”.
In the case of `CCc1ccc(NC(=O)C(=O)NNC(=O)Cc2ccc(Cl)c(Cl)c2)cc1` it was “inactive”.
On to `O=C1Nc2cccc(Cl)c2/C1=C\c1cc(Cl)c(O)c(Cl)c1`, for which the Potency result was “inactive”.
To `Nc1cc(NC(=O)Nc2nnc(-c3ccncc3)s2)ccc1Cl` belongs “inactive”; to `N#Cc1cccnc1SC1=NS(=O)(=O)c2ccccc21`, “inactive”; to `Cn1c2cc(C#N)sc2c2cnn(Cc3ccc(F)cc3)c(=O)c21`, “inactive”.
To `CC(C)(C)OC(=O)N1CCN(c2ccc(NCc3ncc(-c4ccc(C#N)cc4)s3)cc2)CC1` belongs “inactive”.
To `O=C(Nc1cccnc1)c1cccs1` belongs “inactive”; to `COc1ccccc1NC(=O)c1ccc2ccccc2c1`, “inactive”; to `Oc1ccc(CNc2ccccc2C(F)(F)F)c2cccnc12`, “inactive”.
As for `O=C(O)CN1C(=O)N/C(=C\c2cccn2-c2ccc(P(=O)(O)O)cc2)C1=O`, the Potency entry is “inactive”.
Regarding `CN(C)c1cnc2c(O)ccc([S+](=O)([O-])Nc3ccccc3F)c2c1`, the Potency entry is “inactive”.
To `O=S(=O)(NCc1ccccc1F)c1ccc(O)c2ncccc12` belongs “inactive”.
To `O=C1CCc2cc(S(=O)(=O)Nc3cccnc3)ccc2N1` belongs “inactive”; to `COc1ccc(C2Nc3ccccc3C(=O)N2Cc2ccco2)cc1COc1ccc(N)cc1` (stereo not given), “inactive”.
In the case of `FC(F)(F)c1cc(N2CCN(C(=S)Nc3cc(Cl)ccn3)CC2)cc(C(F)(F)F)c1` it was “inactive”.
With `Cc1ccc(C[C@@H](NS(=O)(=O)c2ccc(C(=O)O)cc2)C(=O)O)cc1`, the Potency result is “inactive”.
In the case of `Cc1cccc(-n2cnc3cc(C(=O)N4CCCC(C)(C)C4)ccc32)c1` it was “inactive”.
`O=C1c2ccccc2C(=O)c2cc(S(=O)(=O)Nc3cccc4cccnc34)ccc21`: the Potency entry is “inactive”.
`CC(=O)c1ccc(N2CCN(S(=O)(=O)c3ccc4c(c3)CC(=O)N4)CC2)cc1`: the Potency result was “inactive”.
In the case of `COc1cccc(-c2nnc3n2N=C(c2cc(OC)ccc2OC)CS3)c1` it was “inactive”; in that of `Fc1cc(Nc2nc(-c3ccncc3)nc3ccccc23)ccc1-c1ccc(F)c(F)c1F`, “inactive”.
As to `O=C1c2ccccc2NC(c2ccc(-c3ccc(-c4ccccc4)cc3)o2)N1O` (stereo not given), the Potency result is “inactive”.
For the molecule `COc1ccc(C2c3c(n(CCCc4ccccc4)cnc3=N)Oc3ccc4ccccc4c32)cc1OC` (stereo not given), the Potency result was “inactive”.
In the case of `NC(=O)C1CCN(c2ncc(Br)cn2)CC1` it was “inactive”; in that of `O=C(Nc1ccc2ccccc2c1)Nc1nnc(Br)s1`, “inactive”.
On to `COc1ccc(C2=Nn3c(nnc3-c3ccccc3OC)SC2)cc1O[C@H]1CCOC1`, for which the Potency entry is “inactive”.
In the case of `O=C(Nc1ccccc1F)c1ccc(O)c2ncccc12` it was “inactive”.
